From the supplement of paper PMC10127200
Structures can show the parent of a compound that is named as a salt.

Tests used:
Assay in all cases: Euclidean distance of Cell Painting phenotypic profile (signed KS, 77 features) to DMSO centroid (dimensionless distance); 5 or 10 uM (library dependent); higher = stronger phenotypic change vs DMSO (phenoactivity)
Conditions in all cases: 48 h
786-O = system: 786-O
Summary of the method: (§1)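 Five cancer lines and a healthy fibroblast line received library compounds at 10 or 5 uM (library-dependent, 0.1% DMSO final) for 48 h. Stained cells were imaged confocally at 20X (9 fields/well). Harmony extracted 77 features, each scored as a signed Kolmogorov-Smirnov statistic against same-plate vehicle wells. Profiles were plate-position corrected, correlation-weighted and replicate-averaged at the top dose. Phenoactivity is the Euclidean distance from each profile to the median vehicle profile.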

A549 = system: A549
Summary of the method: as §1

DU145 = system: DU145
Summary of the method: as §1

FB = system: FB
Summary of the method: as §1

HEPG2 = system: HEPG2
Summary of the method: as §1

OVCAR4 = system: OVCAR4
Summary of the method: as §1

| Compound | Euclidean distance (786-O) | Euclidean distance (A549) | Euclidean distance (DU145) | Euclidean distance (FB) | Euclidean distance (HEPG2) | Euclidean distance (OVCAR4) |
| --- | --- | --- | --- | --- | --- | --- |
| O=C(O)c1ccc(-n2nc(-c3ccccc3O)nc2-c2ccccc2O)cc1 [Deferasirox] | 2.29 | 2.01 | 1.82 | 2.5 | 1.64 | 1.99 |
| CC(C)NCC(O)c1ccc(NS(C)(=O)=O)cc1 (stereo not drawn) [Sotalol] | 1.21 | 0.865 | 0.768 | 0.911 | 0.602 | 1.02 |
| CC[C@H]1OC(=O)[C@H](C)[C@@H](O[C@H]2C[C@@](C)(OC)[C@@H](O)[C@H](C)O2)[C@H](C)[C@@H](O[C@@H]2O[C@H](C)C[C@H](N(C)C)[C@H]2O)[C@](C)(O)C[C@@H](C)C(=O)[C@H](C)[C@H]2OC(=O)O[C@@]21C [Erythromycin Cyclocarbonate] | 1.11 | 1.33 | 0.736 | 0.984 | 1.01 | 0.912 |
| Cc1c(OCC(F)(F)F)ccnc1C[S@@+]([O-])c1nc2ccccc2[nH]1 [Dexlansoprazole] | 0.708 | 0.614 | 0.925 | 1.52 | 0.629 | 1.1 |
| CCS(=O)(=O)N1CC(CC#N)(n2cc(-c3ncnc4[nH]ccc34)cn2)C1 [Baricitinib phosphate] | 1.75 | 0.985 | 1.99 | 1.55 | 0.776 | 0.981 |
| Clc1ccc(CSC(Cn2ccnc2)c2ccc(Cl)cc2Cl)cc1 (stereo not drawn) [Sulconazole Nitrate] | 1.3 | 1.23 | 1.07 | 0.983 | 1.1 | 1.31 |
| COc1ccc([C@@H]2CC(=O)c3c(O)cc(O)cc3O2)cc1O [Hesperetin] | 1.32 | 0.944 | 1.21 | 1.47 | 1.37 | 1.23 |
| CN1CCN2c3ncccc3Cc3ccccc3C2C1 (stereo not drawn) [Mirtazapine] | 0.981 | 0.95 | 0.897 | 0.869 | 0.332 | 1.12 |
| O=C(Nc1ccccc1)N1CCN(c2nc(-c3ccccc3)ns2)CC1 | 0.718 | 0.932 | 0.9 | 1.03 | 1.34 | 1.08 |
| Nc1[nH]cnc2ncnc1-2 [Adenine sulfate] | 1.69 | 0.409 | 1.17 | 0.763 | 0.765 | 0.878 |
| OC(CN1CCN(c2cccc(Cl)c2)CC1)C(c1ccccc1)c1ccccc1 (stereo not drawn) | 1.08 | 1.33 | 0.908 | 1.03 | 0.858 | 1.16 |
| CC1(C)O[C@@H]2C[C@H]3[C@@H]4CCC5=CC(=O)C=C[C@]5(C)[C@H]4[C@@H](O)C[C@]3(C)[C@]2(C(=O)CO)O1 [Desonide] | 1.09 | 1.9 | 2.27 | 1.55 | 0.639 | 1.61 |
| COc1ccc(COc2cc3oc(=O)c4cc(C(C)O)ccc4c3cc2OC)cc1 (stereo not drawn) [Palomid 529 (P529)] | 1.8 | 1.25 | 1.29 | 1.02 | 1.33 | 1.06 |
| O=C(OC[C@H]1O[C@@H](OC(=O)c2cc(O)c(O)c(OC(=O)c3cc(O)c(O)c(O)c3)c2)[C@H](OC(=O)c2cc(O)c(O)c(OC(=O)c3cc(O)c(O)c(O)c3)c2)[C@@H](OC(=O)c2cc(O)c(O)c(OC(=O)c3cc(O)c(O)c(O)c3)c2)[C@@H]1OC(=O)c1cc(O)c(O)c(OC(=O)c2cc(O)c(O)c(O)c2)c1)c1cc(O)c(O)c(OC(=O)c2cc(O)c(O)c(O)c2)c1 [Tannic acid] | 0.956 | 1.44 | 1.47 | 1.45 | 1.43 | 1.05 |
| NCC[C@H](O)C(=O)N[C@@H]1C[C@H](N)[C@@H](O[C@H]2O[C@H](CN)[C@@H](O)[C@H](O)[C@H]2O)[C@H](O)[C@H]1O[C@H]1O[C@H](CO)[C@@H](O)[C@H](N)[C@H]1O [Amikacin disulfate] | 1.64 | 0.597 | 0.666 | 0.868 | 0.695 | 0.989 |
| O=C(c1ccc(Nc2nccc(-c3cc4ccccc4s3)n2)cc1)N1CCC(N2CCCC2)CC1 [IKK-16 (IKK Inhibitor VII)] | 3.91 | 4.2 | 3.04 | 4.35 | 4.29 | 4.4 |
| CCOC(=O)C1=C(C)NC(C)=C(C(=O)OC)C1c1cccc([N+](=O)[O-])c1 (stereo not drawn) [Nitrendipine] | 1 | 0.871 | 0.908 | 1.33 | 0.709 | 0.934 |
| O=C(O)c1ccccc1Nc1cccc(C(F)(F)F)c1 [Flufenamic acid] | 1.11 | 1.08 | 0.674 | 1.09 | 0.711 | 1.36 |
| CCOC(=O)C1=C[C@@H](OC(CC)CC)[C@H](NC(C)=O)[C@@H](N)C1 [Oseltamivir Phosphate] | 1.49 | 1.2 | 1.23 | 0.91 | 0.386 | 1.62 |
| CCCN[C@H]1CCc2nc(N)sc2C1 [Pramipexole 2HCl Monohydrate] | 0.779 | 1.01 | 1.58 | 1.08 | 0.888 | 1.26 |
| Cc1cc2ncnn2cc1Nc1ncc2c(n1)n(C1CCOCC1)c(=O)n2C | 1.35 | 1.07 | 1.33 | 1.79 | 0.714 | 0.718 |
| CC[N+](C)(C)c1cccc(O)c1 [Edrophonium chloride] | 0.852 | 0.865 | 0.738 | 0.728 | 0.598 | 0.943 |
| CC(=O)CC/C=C(\C)CC/C=C(\C)CC/C=C(\C)CCC=C(C)C [Teprenone] | 1.06 | 0.693 | 0.749 | 1.12 | 1.1 | 1.23 |
| Nc1nccs1 [Aminothiazole] | 0.905 | 1.79 | 2.14 | 1.92 | 0.971 | 1.9 |

| Compound | Euclidean distance (786-O) | Euclidean distance (A549) | Euclidean distance (DU145) | Euclidean distance (FB) | Euclidean distance (HEPG2) | Euclidean distance (OVCAR4) |
| --- | --- | --- | --- | --- | --- | --- |
| CNC(=O)[C@@H](NC(=O)[C@H](CC(C)C)[C@H](O)C(=O)NO)C(C)(C)C [Marimastat (BB-2516)] | 1.09 | 2.02 | 1.14 | 1.06 | 0.866 | 1.4 |
| CCCCCCCC(=O)N[C@H](CN1CCCC1)[C@H](O)c1ccc2c(c1)OCCO2 [Eliglustat] | 0.75 | 1.58 | 1.05 | 1.48 | 1.2 | 1.06 |
| O=[N+]([O-])c1ccc2c(c1)S(=O)(=O)C=C2 [Stattic] | 5.16 | 2.51 | 2.61 | 3.89 | 1.16 | 4.56 |
| O=C(/C=C\n1cnc(-c2cc(C(F)(F)F)cc(C(F)(F)F)c2)n1)N1CC(F)(F)C1 | 3.83 | 3.69 | 3.2 | 2.48 | 3.62 | 4 |
| N#C/C(=C(/N)Sc1ccc(N)cc1)c1ccccc1C(F)(F)F | 0.949 | 1.46 | 0.889 | 1.1 | 1.41 | 0.988 |
| C[C@]12CC[C@@H]3c4ccc(OS(=O)(=O)O)cc4CC[C@H]3[C@@H]1CCC2=O [Estropipate] | 0.946 | 0.41 | 0.686 | 0.891 | 0.623 | 1.17 |
| O=C(NCc1cccc(O)c1)Nc1nc(-c2ccncc2)cs1 | 1.82 | 1.54 | 3.26 | 3.61 | 1.47 | 1.88 |
| COc1ccc(C[C@H](NC(=O)[C@H](C)NC(=O)CN2CCOCC2)C(=O)N[C@@H](Cc2ccccc2)C(=O)[C@@]2(C)CO2)cc1 | 5.28 | 4.5 | 5.11 | 5.13 | 5.18 | 6.2 |
| CCC/C=C1\OC(=O)C2=C1CCC=C2 [Ligustilide] | 0.797 | 0.613 | 0.83 | 1.01 | 0.638 | 1.1 |
| CN1CCC(=C2c3ccccc3CCn3c(C=O)cnc32)CC1 [Alcaftadine] | 1.07 | 0.581 | 1.26 | 1.66 | 0.597 | 1.22 |
| Nc1c(Br)cc(Br)cc1CN[C@H]1CC[C@H](O)CC1 [Ambroxol] | 1.17 | 0.59 | 0.867 | 0.611 | 0.645 | 0.78 |
| CCCS(=O)(=O)Nc1ccc(F)c(C(=O)c2c[nH]c3ncc(Cl)cc23)c1F | 0.904 | 1.4 | 0.951 | 1.12 | 2.17 | 0.992 |
| O=C1OC(c2ccc(O)cc2)(c2ccc(O)cc2)c2ccccc21 [Phenolphthalein] | 1.6 | 0.655 | 1.35 | 0.979 | 0.6 | 1.49 |
| O=C1[C@H](Cc2ccc(O)cc2)N2C(=O)CCN(C(=O)NCc3ccccc3)[C@H]2CN1Cc1cccc2ccccc12 | 2.87 | 2.53 | 1.39 | 3.88 | 1.43 | 2.09 |
| COC(=O)N[C@H](C(=O)N[C@@H](Cc1ccccc1)[C@@H](O)CN(Cc1ccc(-c2ccccn2)cc1)NC(=O)[C@@H](NC(=O)OC)C(C)(C)C)C(C)(C)C [Atazanavir Sulfate] | 1.01 | 0.58 | 0.637 | 0.614 | 0.837 | 1.55 |
| CC(C)(C)C(=O)Oc1ccc(S(=O)(=O)Nc2ccccc2C(=O)NCC(=O)O)cc1 [Sivelestat sodium tetrahydrate] | 0.925 | 0.568 | 1.32 | 1.57 | 0.892 | 1.28 |
| CN(C)CCN(Cc1ccccc1)c1ccccn1 [Tripelennamine HCl] | 1.42 | 0.863 | 0.966 | 1.05 | 0.581 | 1.72 |
| Cc1c(NC(=O)OC[C@@H]2COCCN2)cn2ncnc(Nc3ccc4c(cnn4Cc4cccc(F)c4)c3)c12 | 2.06 | 1.47 | 1.13 | 1.52 | 1.28 | 0.963 |
| Cc1nnc(SCC2=C(C(=O)O)N3C(=O)[C@@H](NC(=O)Cn4cc(Cl)c(=O)c(Cl)c4)[C@H]3SC2)s1 [Cefazedone] | 1.36 | 0.841 | 0.667 | 1.16 | 0.733 | 0.862 |
| COc1cc2ncnc(Oc3cccc(NC(=O)Nc4cc(C(C)(C)C(F)(F)F)on4)c3)c2cc1OC | 0.889 | 2.41 | 1.19 | 1.02 | 0.923 | 1.88 |
| NC(=O)NO [Hydroxyurea] | 1.25 | 0.771 | 1.13 | 0.703 | 0.79 | 1.18 |
| O=C(O[C@@H]1C[C@@H]2C[C@H]3C[C@H](C1)N2CC3=O)c1c[nH]c2ccccc12 [Dolasetron Mesylate] | 1.12 | 0.793 | 0.963 | 1.17 | 0.558 | 1.22 |
| CCCCCCCCCCCCCCCCCCOP(=O)([O-])OC1CC[N+](C)(C)CC1 [Perifosine (KRX-0401)] | 1.95 | 1.09 | 0.853 | 1.23 | 2.19 | 1.79 |
| CN(C)CCOC(c1ccc(Cl)cc1)c1ccccn1 (stereo not drawn) [CarbinoxaMine Maleate] | 1.32 | 0.778 | 1.98 | 1.44 | 0.691 | 0.935 |
